Assay results taken from the supplement of paper PMC11732987, “Enantioselective OTUD7B fragment discovery through chemoproteomics screening and high-throughput optimisation” (Communications Chemistry, 2025).

Tests used:
Experiment in all cases: log2 ratio of Biotin-Ahx-Ub-VS probe labelling (fragment/DMSO); higher = less target engagement (more negative = stronger competition), active = hit call of the paper (q ≤ 0.05, log2 ratio ≤ -1)
Conditions in all cases: compound concentration: 200 uM; treatment time: 3 h
USP19 = molecular target: T1, USP19 (UniProt O94966)
T1 sequence (whole entry): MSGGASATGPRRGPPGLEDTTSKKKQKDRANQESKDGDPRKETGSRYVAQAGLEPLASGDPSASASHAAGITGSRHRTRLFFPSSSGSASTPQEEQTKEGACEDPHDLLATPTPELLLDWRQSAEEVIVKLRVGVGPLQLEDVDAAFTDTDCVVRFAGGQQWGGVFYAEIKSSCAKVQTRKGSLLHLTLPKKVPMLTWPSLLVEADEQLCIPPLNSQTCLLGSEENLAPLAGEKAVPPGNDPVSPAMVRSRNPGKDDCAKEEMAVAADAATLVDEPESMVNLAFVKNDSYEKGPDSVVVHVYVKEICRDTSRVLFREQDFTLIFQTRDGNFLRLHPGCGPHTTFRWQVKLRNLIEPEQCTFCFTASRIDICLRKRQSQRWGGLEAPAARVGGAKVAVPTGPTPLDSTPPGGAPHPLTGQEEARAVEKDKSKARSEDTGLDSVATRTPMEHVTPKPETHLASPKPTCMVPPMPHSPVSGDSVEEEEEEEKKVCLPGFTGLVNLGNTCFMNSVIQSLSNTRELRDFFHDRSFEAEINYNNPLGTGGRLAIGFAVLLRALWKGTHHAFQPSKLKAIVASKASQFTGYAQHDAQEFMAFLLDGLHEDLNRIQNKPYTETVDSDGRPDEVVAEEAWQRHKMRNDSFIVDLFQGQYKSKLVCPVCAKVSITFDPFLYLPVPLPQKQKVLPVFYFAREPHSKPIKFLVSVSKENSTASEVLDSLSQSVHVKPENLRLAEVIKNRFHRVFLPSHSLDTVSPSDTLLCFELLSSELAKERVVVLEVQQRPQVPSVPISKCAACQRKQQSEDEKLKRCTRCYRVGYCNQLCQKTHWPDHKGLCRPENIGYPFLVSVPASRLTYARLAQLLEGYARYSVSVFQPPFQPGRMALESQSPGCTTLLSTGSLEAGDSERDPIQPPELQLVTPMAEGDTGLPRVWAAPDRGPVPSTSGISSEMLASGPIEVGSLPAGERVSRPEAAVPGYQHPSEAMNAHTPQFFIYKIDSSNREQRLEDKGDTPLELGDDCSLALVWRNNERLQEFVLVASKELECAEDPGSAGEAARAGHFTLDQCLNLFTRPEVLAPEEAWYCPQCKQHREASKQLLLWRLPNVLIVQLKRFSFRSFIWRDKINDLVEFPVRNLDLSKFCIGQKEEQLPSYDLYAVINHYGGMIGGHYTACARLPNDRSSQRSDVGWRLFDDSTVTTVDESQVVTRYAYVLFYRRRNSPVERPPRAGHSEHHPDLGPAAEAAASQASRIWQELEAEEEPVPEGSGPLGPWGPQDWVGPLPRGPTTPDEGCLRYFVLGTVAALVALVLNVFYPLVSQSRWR
Method in brief: (§1)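 Labelled DUBs from HEK293T lysate were NeutrAvidin-enriched, digested with LysC and trypsin, and run by diaPASEF LC-MS/MS. Before that, each 495 µg sample in Tris/CHAPS/IGEPAL buffer with protease inhibitors was treated in triplicate with fragment at 200 µM or vehicle for 3 h, then with Biotin-Ahx-Ub-VS at 0.5 µM final for 1 h. Values are average log2 ratios of fragment over vehicle by unpaired t-test, based on global-median-normalised Spectronaut label-free quantities from proteins with ≥2 unique peptides.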

USP22 = molecular target: T2, USP22 (UniProt Q9UPT9)
T2 sequence (whole entry): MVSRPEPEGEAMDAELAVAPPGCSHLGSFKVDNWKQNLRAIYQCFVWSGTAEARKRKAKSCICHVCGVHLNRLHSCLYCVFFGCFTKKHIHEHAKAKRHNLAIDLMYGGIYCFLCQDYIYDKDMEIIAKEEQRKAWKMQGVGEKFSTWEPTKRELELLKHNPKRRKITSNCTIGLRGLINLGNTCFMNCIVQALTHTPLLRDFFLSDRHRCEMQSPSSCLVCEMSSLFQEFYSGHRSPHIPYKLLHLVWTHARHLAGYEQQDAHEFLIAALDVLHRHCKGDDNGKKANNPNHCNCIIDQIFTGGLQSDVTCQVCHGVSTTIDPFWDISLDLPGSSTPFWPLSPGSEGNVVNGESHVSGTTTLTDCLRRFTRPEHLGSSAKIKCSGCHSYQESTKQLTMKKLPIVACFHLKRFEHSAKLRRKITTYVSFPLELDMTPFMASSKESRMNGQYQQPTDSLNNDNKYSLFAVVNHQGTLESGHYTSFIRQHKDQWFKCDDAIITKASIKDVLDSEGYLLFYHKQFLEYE
Method in brief: as §1

USP24 = USP24 (UniProt Q9UPU5)
Sequence of USP24 (Q9UPU5 whole entry): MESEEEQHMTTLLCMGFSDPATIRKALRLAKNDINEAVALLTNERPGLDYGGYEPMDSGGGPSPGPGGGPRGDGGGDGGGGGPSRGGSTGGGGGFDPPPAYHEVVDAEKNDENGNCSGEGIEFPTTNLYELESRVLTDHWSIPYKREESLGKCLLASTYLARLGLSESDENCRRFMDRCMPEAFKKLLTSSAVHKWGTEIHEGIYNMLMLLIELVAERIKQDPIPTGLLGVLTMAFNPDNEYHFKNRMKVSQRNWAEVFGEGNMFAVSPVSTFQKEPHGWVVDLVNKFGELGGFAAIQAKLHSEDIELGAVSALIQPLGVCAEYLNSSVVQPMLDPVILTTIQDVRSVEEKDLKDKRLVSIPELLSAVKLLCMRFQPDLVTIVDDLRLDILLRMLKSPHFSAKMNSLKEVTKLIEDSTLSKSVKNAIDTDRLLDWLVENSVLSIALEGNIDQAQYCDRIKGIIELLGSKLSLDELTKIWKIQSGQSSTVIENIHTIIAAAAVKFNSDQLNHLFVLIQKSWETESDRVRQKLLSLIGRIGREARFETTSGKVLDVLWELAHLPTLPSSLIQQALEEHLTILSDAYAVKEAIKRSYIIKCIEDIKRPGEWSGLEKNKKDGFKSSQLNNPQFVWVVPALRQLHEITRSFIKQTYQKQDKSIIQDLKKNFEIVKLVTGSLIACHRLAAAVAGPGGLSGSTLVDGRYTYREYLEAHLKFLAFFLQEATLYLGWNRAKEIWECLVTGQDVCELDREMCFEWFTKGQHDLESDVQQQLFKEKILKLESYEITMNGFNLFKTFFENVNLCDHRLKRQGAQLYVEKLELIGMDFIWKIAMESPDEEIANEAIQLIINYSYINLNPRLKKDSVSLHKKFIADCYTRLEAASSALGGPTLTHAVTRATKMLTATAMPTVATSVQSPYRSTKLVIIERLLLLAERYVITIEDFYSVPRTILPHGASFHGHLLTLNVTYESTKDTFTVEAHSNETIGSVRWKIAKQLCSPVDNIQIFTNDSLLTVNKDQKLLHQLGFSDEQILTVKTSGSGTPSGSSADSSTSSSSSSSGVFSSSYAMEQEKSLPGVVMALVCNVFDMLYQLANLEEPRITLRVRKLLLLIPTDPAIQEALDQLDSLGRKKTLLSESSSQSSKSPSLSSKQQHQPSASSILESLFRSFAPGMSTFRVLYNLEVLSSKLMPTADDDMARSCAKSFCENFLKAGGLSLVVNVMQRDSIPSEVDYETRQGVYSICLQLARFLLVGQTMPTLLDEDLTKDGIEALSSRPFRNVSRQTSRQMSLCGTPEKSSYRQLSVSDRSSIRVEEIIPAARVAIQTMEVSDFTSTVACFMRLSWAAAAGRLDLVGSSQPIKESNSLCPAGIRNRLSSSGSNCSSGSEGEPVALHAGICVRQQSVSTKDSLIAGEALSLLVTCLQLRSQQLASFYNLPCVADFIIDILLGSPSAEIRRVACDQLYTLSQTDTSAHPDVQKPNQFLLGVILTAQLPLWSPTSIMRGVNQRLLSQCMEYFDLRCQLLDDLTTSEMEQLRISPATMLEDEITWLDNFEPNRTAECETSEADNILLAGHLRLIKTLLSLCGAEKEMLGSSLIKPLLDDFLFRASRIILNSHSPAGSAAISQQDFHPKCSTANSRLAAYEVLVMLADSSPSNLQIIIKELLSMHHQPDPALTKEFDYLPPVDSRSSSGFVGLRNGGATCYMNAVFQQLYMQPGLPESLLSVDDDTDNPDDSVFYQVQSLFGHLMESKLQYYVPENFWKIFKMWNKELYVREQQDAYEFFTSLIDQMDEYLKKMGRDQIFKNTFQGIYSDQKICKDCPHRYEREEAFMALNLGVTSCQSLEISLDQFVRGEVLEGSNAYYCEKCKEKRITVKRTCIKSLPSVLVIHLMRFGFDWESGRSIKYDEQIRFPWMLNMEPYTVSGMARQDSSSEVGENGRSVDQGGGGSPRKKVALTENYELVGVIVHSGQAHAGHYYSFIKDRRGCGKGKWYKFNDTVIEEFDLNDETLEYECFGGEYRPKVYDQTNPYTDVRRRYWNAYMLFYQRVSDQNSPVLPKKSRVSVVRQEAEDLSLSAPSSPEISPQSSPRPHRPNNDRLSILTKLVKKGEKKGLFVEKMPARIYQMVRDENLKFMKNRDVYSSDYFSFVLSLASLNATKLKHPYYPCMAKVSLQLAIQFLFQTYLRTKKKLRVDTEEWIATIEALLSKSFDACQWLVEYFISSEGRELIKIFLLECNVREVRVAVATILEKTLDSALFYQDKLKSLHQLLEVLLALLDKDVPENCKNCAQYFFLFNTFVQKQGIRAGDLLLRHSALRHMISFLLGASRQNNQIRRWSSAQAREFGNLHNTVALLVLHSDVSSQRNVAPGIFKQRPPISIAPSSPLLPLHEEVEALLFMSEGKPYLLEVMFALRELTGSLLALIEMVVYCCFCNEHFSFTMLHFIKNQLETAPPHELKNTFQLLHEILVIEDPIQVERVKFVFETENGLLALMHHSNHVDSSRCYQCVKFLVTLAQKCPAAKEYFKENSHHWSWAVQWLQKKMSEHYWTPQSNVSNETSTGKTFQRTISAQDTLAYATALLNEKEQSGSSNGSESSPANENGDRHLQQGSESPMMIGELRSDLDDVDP
Method in brief: as §1

USP25 = molecular target: T3, USP25 (UniProt Q9UHP3)
T3 sequence (whole entry): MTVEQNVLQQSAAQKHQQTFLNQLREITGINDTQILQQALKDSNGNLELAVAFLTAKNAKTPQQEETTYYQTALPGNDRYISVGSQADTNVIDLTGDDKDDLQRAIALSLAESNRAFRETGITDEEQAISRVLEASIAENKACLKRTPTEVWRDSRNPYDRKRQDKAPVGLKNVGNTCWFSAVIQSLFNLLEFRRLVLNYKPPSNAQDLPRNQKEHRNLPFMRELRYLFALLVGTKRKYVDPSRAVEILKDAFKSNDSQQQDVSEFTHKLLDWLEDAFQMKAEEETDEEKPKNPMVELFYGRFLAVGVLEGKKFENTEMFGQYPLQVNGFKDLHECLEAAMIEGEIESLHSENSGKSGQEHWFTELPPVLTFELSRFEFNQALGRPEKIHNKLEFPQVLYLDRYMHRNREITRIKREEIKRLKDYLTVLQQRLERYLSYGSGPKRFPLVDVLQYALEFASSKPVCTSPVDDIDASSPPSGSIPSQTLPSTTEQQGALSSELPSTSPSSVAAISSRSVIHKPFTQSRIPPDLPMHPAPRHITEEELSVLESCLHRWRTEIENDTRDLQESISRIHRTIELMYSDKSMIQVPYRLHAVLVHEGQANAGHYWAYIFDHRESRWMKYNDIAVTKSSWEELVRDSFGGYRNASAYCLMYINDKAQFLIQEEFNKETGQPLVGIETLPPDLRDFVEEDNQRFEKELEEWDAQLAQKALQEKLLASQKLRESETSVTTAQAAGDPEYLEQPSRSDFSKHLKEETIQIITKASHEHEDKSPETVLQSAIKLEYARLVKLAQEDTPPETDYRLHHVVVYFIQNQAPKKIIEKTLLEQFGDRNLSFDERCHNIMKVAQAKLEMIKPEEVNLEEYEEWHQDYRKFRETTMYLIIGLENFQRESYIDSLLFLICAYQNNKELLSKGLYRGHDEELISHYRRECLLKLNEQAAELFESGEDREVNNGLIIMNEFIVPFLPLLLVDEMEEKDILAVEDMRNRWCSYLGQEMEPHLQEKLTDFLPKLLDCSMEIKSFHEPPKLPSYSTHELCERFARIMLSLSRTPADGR
Method in brief: as §1

USP28 = molecular target: T4, USP28 (UniProt Q96RU2)
T4 sequence (whole entry): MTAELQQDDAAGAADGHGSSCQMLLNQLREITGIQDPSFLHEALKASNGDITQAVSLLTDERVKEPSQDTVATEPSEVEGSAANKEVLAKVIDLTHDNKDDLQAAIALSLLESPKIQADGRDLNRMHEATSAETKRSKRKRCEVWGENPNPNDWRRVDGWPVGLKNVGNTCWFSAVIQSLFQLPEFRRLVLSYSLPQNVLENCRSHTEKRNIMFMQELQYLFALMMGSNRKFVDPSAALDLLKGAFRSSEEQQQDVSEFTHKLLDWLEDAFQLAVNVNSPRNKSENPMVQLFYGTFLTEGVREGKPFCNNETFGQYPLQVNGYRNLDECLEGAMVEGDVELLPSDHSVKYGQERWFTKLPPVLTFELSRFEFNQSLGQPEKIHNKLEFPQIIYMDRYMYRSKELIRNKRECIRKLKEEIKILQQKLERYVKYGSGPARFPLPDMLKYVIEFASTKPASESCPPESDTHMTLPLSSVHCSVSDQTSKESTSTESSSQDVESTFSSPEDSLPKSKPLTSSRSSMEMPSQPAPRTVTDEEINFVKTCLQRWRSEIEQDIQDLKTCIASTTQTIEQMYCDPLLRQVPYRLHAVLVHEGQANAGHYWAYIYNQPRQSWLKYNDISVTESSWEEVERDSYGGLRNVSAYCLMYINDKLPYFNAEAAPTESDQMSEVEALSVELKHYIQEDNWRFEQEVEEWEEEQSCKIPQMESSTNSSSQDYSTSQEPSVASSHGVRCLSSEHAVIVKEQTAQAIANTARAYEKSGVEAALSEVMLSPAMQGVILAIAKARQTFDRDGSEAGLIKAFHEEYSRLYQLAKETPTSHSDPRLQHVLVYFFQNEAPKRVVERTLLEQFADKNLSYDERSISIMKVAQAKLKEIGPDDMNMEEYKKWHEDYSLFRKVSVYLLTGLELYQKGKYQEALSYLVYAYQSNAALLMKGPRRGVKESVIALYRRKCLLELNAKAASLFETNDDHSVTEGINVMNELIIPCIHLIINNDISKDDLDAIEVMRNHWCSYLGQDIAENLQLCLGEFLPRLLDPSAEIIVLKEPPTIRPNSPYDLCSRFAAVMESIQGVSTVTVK
Method in brief: as §1

Measured: log2 ratio of Biotin-Ahx-Ub-VS probe labelling

O=C(CCl)NCc1cccc(N2CCCC2=O)c1
inactive: USP19 0.025 | USP22 0.303 | USP24 0.00291 | USP25 -0.383 | USP28 -0.252
